For 39 molecules, GFP signal change (wild-type ribosome), OD600 change and RFP signal change results are on record in PubChem BioAssay AID720706 (Broad Institute, 2013).

The structures appear in SMILES notation. About 5,500 (1.6%) of roughly 350,000 compounds were called active.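 The calls were made as follows: active = significant combined selectivity score with lowered wild-type GFP, culture density cut under 30%, mutant RFP and density less affected; inactive = any of these conditions unmet.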 The entries come from a sample that favours actives as a whole.

The assay in a line: reduced GFP signal of wild-type E. coli, primary screen, bacterial rRNA inhibitor project, GFP/RFP fluorescence, OD600, single point (AID 720706). Particulars: E. coli WT GFP vs humanized-ribosome RFP mutants, 24 h; GFP signal change (wild-type ribosome): stronger effect = lower value, DMSO median 0, no signal -100; OD600 change: measured here: OD600 growth, DMSO median 0, no signal -100; RFP signal change: measured here: RFP humanized mutant strains, DMSO median 0, no signal -100, concentration not given here.
Take `CCOc1ccccc1NC(=O)C1CCN(S(=O)(=O)c2c(C)nn(C)c2C)CC1`: the GFP signal change (wild-type ribosome) is 3.06% (inactive), the OD600 change is -0.4% and the RFP signal change was -2.77%.

As for `Cn1cnc(S(=O)(=O)N2C[C@@H](O)COC[C@H]3O[C@H](CC(=O)N4CCN(c5ccccc5)CC4)CC[C@@H]32)c1`, the GFP signal change (wild-type ribosome) is 9.71% (inactive), the OD600 change is 22% and the RFP signal change turned out to be -0.0733%.

As for `CN(Cc1ccccc1)C(=O)CSc1nc2ccccc2[nH]1`, the GFP signal change (wild-type ribosome) is -2.78% (inactive), the OD600 change was 2.36% and the RFP signal change is -0.812%.

As to `CC(C)=N/N=C1/NC(=O)C(Cc2ccccc2)S1` (configuration not stated), the GFP signal change (wild-type ribosome) is 5.19% (inactive), the OD600 change was 0.06% and the RFP signal change is 4.42%.

Take `C/C=C/c1cccc(-c2nc(C(=O)NCCN3CCCC3)cc3c2[C@@H](CCO)N([S@](=O)C(C)(C)C)C3)c1`: the GFP signal change (wild-type ribosome) is 6.3% (inactive), the OD600 change was -2.18% and the RFP signal change was -0.457%.

Take `O=C(CCc1ccccc1)Nc1ncc([N+](=O)[O-])s1`: the GFP signal change (wild-type ribosome) is -42.5% (active), the OD600 change is -20.7% and the RFP signal change was 2.67%.

With `C[C@H](CO)N1C[C@H](C)[C@H](CN(C)C(=O)Nc2ccc(C(F)(F)F)cc2)Oc2ccc(NS(=O)(=O)c3ccccc3)cc2CC1=O`, the GFP signal change (wild-type ribosome) was 2.52% (inactive), the OD600 change came to -0.79% and the RFP signal change is 1.4%.

For `CCNC(=O)[C@H]1[C@H](CO)[C@H]2Cn3c(cccc3=O)[C@H]2N1C(=O)C1CCCC1`, the GFP signal change (wild-type ribosome) is 4.25% (inactive), the OD600 change was determined as -2.66% and the RFP signal change was -1.17%.

For `CCOC(=O)C(C)n1nc(-c2ccccc2)c2ccccc2c1=O` (configuration not stated), the GFP signal change (wild-type ribosome) is 2% (inactive), the OD600 change was 4.27% and the RFP signal change is -0.337%.

Take `c1ccc2sc(NN=C3CCCC3)nc2c1`: the GFP signal change (wild-type ribosome) is -34.8% (active), the OD600 change was -19.9% and the RFP signal change was 0.135%.

As for `O=C(c1ccccc1F)N1CC(=O)N2[C@H](CO)[C@@H](c3ccc(-c4cccnc4)cc3)[C@H]2C1`, the GFP signal change (wild-type ribosome) was 4.23% (inactive), the OD600 change is 20.3% and the RFP signal change stood at 2.58%.

As to `C[C@@H]1CN([C@@H](C)CO)S(=O)(=O)c2ccc(-c3cccc(C(=O)N(C)C)c3)cc2O[C@@H]1CN(C)C(=O)Nc1ccccc1`, the GFP signal change (wild-type ribosome) was -9.2% (inactive), the OD600 change was -5.97% and the RFP signal change stood at -2.53%.

For `COc1ccc2c3c(n(C)c2c1)[C@H](CO)NCC31CN(S(=O)(=O)c2cccc(C)c2)C1`, the GFP signal change (wild-type ribosome) was -0.56% (inactive), the OD600 change is -33% and the RFP signal change is 8.22%.

Consider `O=C(N/N=C/c1ccccn1)c1cccc(NC(=O)c2ccc(Cl)cc2)c1`, for which the GFP signal change (wild-type ribosome) is -12.4% (inactive), the OD600 change came out at -9.16% and the RFP signal change was -2.65%.

On to `CCCS(=O)(=O)N1CCC(CCOc2ccccc2)(C(=O)OCC)CC1`, for which the GFP signal change (wild-type ribosome) was -17.9% (inactive), the OD600 change is -32.1% and the RFP signal change was -4.54%.

Turning to `CN(CCOc1ccc(CC2SC(=O)NC2=O)cc1)c1ccccn1` (configuration not stated), the GFP signal change (wild-type ribosome) was -18.5% (active), the OD600 change is -19.1% and the RFP signal change is 5.83%.

Consider `COc1ccc(Cl)cc1NC(=O)NC(C)C(C)(C)C` (configuration not stated), for which the GFP signal change (wild-type ribosome) is -0.51% (inactive), the OD600 change was 1.25% and the RFP signal change was 0.006%.

As for `Cc1nc(-c2ccc([N+](=O)[O-])cc2)c(-c2ccccc2)o1`, the GFP signal change (wild-type ribosome) was -32% (active), the OD600 change was -14.4% and the RFP signal change is 13.4%.

On to `COc1ccccc1C1/C(=C(/O)c2ccc(C)cc2)C(=O)C(=O)N1Cc1ccco1` (configuration not stated), for which the GFP signal change (wild-type ribosome) was 6.88% (inactive), the OD600 change was determined as 7.9% and the RFP signal change worked out at 1.73%.

As for `CCc1nnc(NC(=O)C2CCN(C(=O)c3ccccc3C)CC2)s1`, the GFP signal change (wild-type ribosome) was 6.89% (inactive), the OD600 change was 6.36% and the RFP signal change is 0.577%.

In the case of `C[C@@H]1CN([C@H](C)CO)C(=O)c2cccc(NC(=O)C3CC3)c2O[C@@H]1CN(C)C(=O)Nc1ccccc1`, the GFP signal change (wild-type ribosome) was 4.57% (inactive), the OD600 change was 10.7% and the RFP signal change came to -0.0555%.

`COc1ccccc1C(=O)Nc1ccc2c(c1)C(=O)N(C)C[C@@H](OC)[C@@H](C)CN(CC1CC1)[C@@H](C)CO2`: the GFP signal change (wild-type ribosome) is -1.52% (inactive), the OD600 change is -3.13% and the RFP signal change amounted to 0.12%.

For `COc1ccc(CC2(CO)CCN(Cc3cnn(C)c3)CC2)cc1`, the GFP signal change (wild-type ribosome) was 25.9% (inactive), the OD600 change was 13% and the RFP signal change was 1.82%.

In the case of `CC(C)Cc1nnc(NC(=O)CCc2ccccc2)s1`, the GFP signal change (wild-type ribosome) was 2.89% (inactive), the OD600 change turned out to be 0.415% and the RFP signal change was found to be 0.86%.

Take `CC(C)c1ccc(NC(=O)C2CCCN(S(=O)(=O)c3cccnc3)C2)cc1` (configuration not stated): the GFP signal change (wild-type ribosome) was -15.6% (inactive), the OD600 change is -14.1% and the RFP signal change is -1.15%.

On to `CCOc1ccc2nc(N(CCN(C)C)C(=O)c3ccc4ccccc4c3)sc2c1`, for which the GFP signal change (wild-type ribosome) is -29.3% (active), the OD600 change was -1.85% and the RFP signal change stood at 4.17%.

As to `COC(=O)[C@@H]1[C@@H](CO)[C@@H]2Cn3c(ccc(-c4ccccc4F)c3=O)[C@@H]2N1CC1CCOCC1`, the GFP signal change (wild-type ribosome) was 1.95% (inactive), the OD600 change came to -6.47% and the RFP signal change is 6.87%.

Take `COc1ccc(C(C)(O)c2nc(-c3ccc(C)c(C)c3)cs2)cc1` (configuration not stated): the GFP signal change (wild-type ribosome) was -26.3% (inactive), the OD600 change is -43.5% and the RFP signal change was found to be 0.438%.

Take `COc1ccc(NS(=O)(=O)c2ccc(N3CCN(CCO)CC3)c([N+](=O)[O-])c2)cc1`: the GFP signal change (wild-type ribosome) is -3.32% (inactive), the OD600 change is 8.86% and the RFP signal change is 0.35%.

Take `COc1ccc(N(CC(=O)N2CCCCCC2)S(=O)(=O)c2ccccc2)cc1`: the GFP signal change (wild-type ribosome) was -1.75% (inactive), the OD600 change is -4.39% and the RFP signal change was -2.53%.

In the case of `O=C(C[C@@H]1C[C@@H]2c3cc(NC(=O)c4ccc5c(c4)OCO5)ccc3O[C@@H]2[C@H](CO)O1)NCC1CC1`, the GFP signal change (wild-type ribosome) was -0.47% (inactive), the OD600 change worked out at -2.45% and the RFP signal change was 1.83%.

For the molecule `COCC(=O)Nc1ccc2c(c1)C(=O)N(C)[C@H]1CC[C@@H](CC(=O)NCc3cccc(F)c3)O[C@H]1CO2`, the GFP signal change (wild-type ribosome) was 3.46% (inactive), the OD600 change is 6.34% and the RFP signal change was 1.53%.

Regarding `O=C(NCCc1csc(-c2ccccc2)n1)c1ccccc1F`, the GFP signal change (wild-type ribosome) is -24.5% (active), the OD600 change is -9.12% and the RFP signal change was 10.4%.

Take `CNC[C@H]1Oc2ccccc2CC(=O)N(C)C[C@H]1C`: the GFP signal change (wild-type ribosome) was 1.46% (inactive), the OD600 change is 4.75% and the RFP signal change is -1.05%.

As for `C[C@@H]1CN([C@@H](C)CO)S(=O)(=O)c2ccc(C#C[C@@H](C)O)cc2O[C@@H]1CN(C)CC1CC1`, the GFP signal change (wild-type ribosome) is 1.29% (inactive), the OD600 change is -4.39% and the RFP signal change was -1.26%.

As for `COc1ccc(S(=O)(=O)Nc2ccc3c(c2)C(=O)N([C@H](C)CO)C[C@H](C)[C@H](CN(C)S(=O)(=O)c2ccc(Cl)cc2)O3)cc1`, the GFP signal change (wild-type ribosome) was -0.9% (inactive), the OD600 change was -8.14% and the RFP signal change was 4.68%.

For `O=C(NNS(=O)(=O)c1ccccc1)c1cnn(-c2ccc(Cl)cc2)c1C(F)(F)F`, the GFP signal change (wild-type ribosome) was -40.1% (active), the OD600 change was 20.1% and the RFP signal change was 3.85%.

Turning to `COc1ccc(CCNc2ncnc3c2nnn3Cc2ccccc2)cc1`, the GFP signal change (wild-type ribosome) was 4.94% (inactive), the OD600 change amounted to 7.23% and the RFP signal change was determined as -1.23%.

Take `O=C(c1cccs1)N1CCC(c2nc3ccccc3s2)CC1`: the GFP signal change (wild-type ribosome) is -27.6% (inactive), the OD600 change is -25.9% and the RFP signal change stood at 9.84%.
